Holding throughout (assay): PBM binding z-score (relative to random genomic background probes); higher = stronger binding; sequences stand for … in GC…GCGATTGACAGCGTAGAATGAAGG
In assay [1] the test system is FXR:RXRa (NR concentration 270 nM, RXRa partner concentration 90 nM). The method in brief: (§1)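 Antibodies against each partner of ligand-free nuclear receptor dimers (one per run) detected binding on custom Agilent 4×180K protein-binding microarrays after 1 h incubation. The double-stranded probes had 34-nt variable regions carrying direct-repeat seeds, single-nucleotide variants, half-site ablations and random human genomic background sequences. Binding z-scores, from regression-normalized fluorescence, use the random background probes as reference.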

Assay [2] has as its system LXRa:RXRa (NR concentration 270 nM, RXRa partner concentration 90 nM). The method in brief: as §1
Assay [3] relates to LXRa homodimer (NR concentration 270 nM). The method in brief: as §1
Assay [4] relates to LXRb:RXRa (NR concentration 270 nM, RXRa partner concentration 90 nM). The method in brief: as §1
The subject of assay [5] is LXRb homodimer (NR concentration 270 nM). The method in brief:
as §1

For assay [6], the system named is PPARa:RXRa (NR concentration 270 nM, RXRa partner concentration 90 nM). The method in brief: as §1
Assay [7] relates to PPARg:RXRa (NR concentration 180 nM, RXRa partner concentration 90 nM). The method in brief:
as §1

The subject of assay [8] is PPARg:RXRa 270nM:90nM, anti-RXR (NR concentration 270 nM, RXRa partner concentration 90 nM). The method in brief:
as §1

Assay [9] has as its system PPARg:RXRa 30nM:10nM, anti-RXR (NR concentration 30 nM, RXRa partner concentration 10 nM). The method in brief: as §1
Assay [10] deals with PPARg:RXRa 90nM:30nM, anti-RXR (NR concentration 90 nM, RXRa partner concentration 30 nM). The method in brief: as §1
Assay [11] has as its system PPARg:RXRa DBDmut IVT, anti-RXR (DBD mutation: RXRa K156A/R161A, NR concentration 270 nM, RXRa partner concentration 90 nM). The method in brief: as §1
The subject of assay [12] is PPARg:RXRa IVT, anti-PPARg (NR concentration 270 nM, RXRa partner concentration 90 nM). The method in brief: as §1
Assay [13] relates to PPARg DBDmut:RXRa IVT, anti-PPARg (DBD mutation: PPARg1 K132A/R137A, NR concentration 270 nM, RXRa partner concentration 90 nM). The method in brief: as §1
Assay [14] relates to PPARg DBDmut IVT, anti-PPARg (DBD mutation: PPARg1 K132A/R137A, NR concentration 270 nM). The method in brief:
as §1

Assay [15] relates to PPARg homodimer (NR concentration 180 nM). The method in brief:
as §1

Assay [16] concerns PXR:RXRa (NR concentration 270 nM, RXRa partner concentration 90 nM). The method in brief: as §1
The test system of assay [17] is PXR homodimer (NR concentration 270 nM). The method in brief:
as §1

For assay [18], the system named is RARa:RXR (NR concentration 270 nM, RXRa partner concentration 90 nM). The method in brief: as §1
Assay [19] concerns RARa homodimer (NR concentration 270 nM). The method in brief: as §1
Assay [20] relates to RARb:RXRa (NR concentration 270 nM, RXRa partner concentration 90 nM). The method in brief:
as §1

As to AGAATGAGGTTACCAAAGATCATGGAAACGCTTG, the PBM binding z-score is 2.05 in assay [1]; 6.75 in [2]; -0.149 in assay [3]; 3.98 in assay [4]; -0.29 in assay [5]; 3.63 in [6]. The PBM binding z-score in [7] came out at 2.88; in assay [8], 2.95; in assay [9], 1.11; in [10], 2.19; in assay [11], 3.74; in [12] it was 3.68. Moreover, the PBM binding z-score in assay [13] was found to be 0.737; in assay [14] it was 0.847; in assay [15], 0.294; in assay [16], 1.8; in [17], 0.0925; in assay [18], 2.58. Moreover, the results for the PBM binding z-score in [19] and in [20] were 0.108 and 2.11, respectively.

On to TCTTGTAGATCAAGCAGGTTAAGTAAGCCTGAGT, for which the PBM binding z-score in [1] was 0.318; in assay [2], 0.3; in assay [3] it was -0.426; in assay [4], 0.29; in assay [5], -0.426; in [6], 0.576. Further, the PBM binding z-score in assay [7] is -0.618; in assay [8], 1.2; in [9], 2.3; in [10], 1.78; in assay [11], 1.68; in assay [12], 0.377. For the same sequence, the PBM binding z-score was 0.298 in assay [13]; -0.27 in assay [14]; 0.192 in [15]; 0.295 in assay [16]; 0.247 in assay [17]; 0.198 in assay [18]. The PBM binding z-score in [19] is -0.203; in assay [20], 0.138.

As for ACAGATAGGTGATGAAGGTAACTCAGGCTATCAT, the PBM binding z-score in assay [1] is -0.192; in [2], -0.132; in assay [3] it was -0.27; in [4], -0.29; in [5] it was -0.768; in [6], 0.548. Also, the PBM binding z-score was 0.643 in assay [7]; 0.541 in [8]; 0.412 in [9]; 0.624 in assay [10]; 0.825 in [11]; 0.996 in assay [12]. In addition, the PBM binding z-score is 0.38 in [13]; 0.000268 in [14]; 0.111 in assay [15]; 0.00334 in [16]; -0.296 in assay [17]; 0.286 in [18]. Also, the results for the PBM binding z-score in [19] and in assay [20] were 0.188 and 0.11, respectively.

As to GCTAGCAGGCCATTTGGGGCACTCAATGACGGGC, the PBM binding z-score is -0.254 in assay [1]; -0.719 in assay [2]; -0.424 in assay [3]; -0.753 in [4]; -0.89 in assay [5]; -0.000395 in assay [6]. Further, the PBM binding z-score was 0.377 in assay [7]; -0.278 in assay [8]; -0.304 in [9]; -0.0904 in assay [10]; 1.12 in [11]; 0.8 in assay [12]. For the same sequence, the PBM binding z-score in assay [13] was -0.58; in [14], -1.74; in assay [15] it was -0.698; in [16], -0.594; in assay [17], -0.802; in assay [18], -0.159. For the same sequence, the PBM binding z-score was -1.06 in assay [19] and 0.199 in assay [20].

With CAACCTAGGTCAGGGCCAGTATAGGAGGAACGTT, the PBM binding z-score in assay [1] is 2.3; in [2] it was 1.36; in assay [3] it was -0.178; in assay [4] it was 0.897; in [5] it was -0.856; in [6] it was 2.5. The PBM binding z-score was 1.79 in assay [7]; 1.74 in assay [8]; 0.0391 in assay [9]; 0.938 in assay [10]; 2.7 in assay [11]; 3.26 in [12]. Further, the PBM binding z-score is 0.0736 in [13]; 0.168 in assay [14]; 1.57 in [15]; 0.478 in assay [16]; -0.518 in assay [17]; 1.45 in [18]. Also, the PBM binding z-score in [19] amounted to 0.172; in [20] it was 3.51.

Consider TCGAGTAGGTAACCAATGGGGCATTCAGCTTTCT, for which the PBM binding z-score is -0.177 in assay [1]; 0.0243 in [2]; -0.581 in assay [3]; 0.362 in [4]; -0.995 in assay [5]; 0.488 in assay [6]. The PBM binding z-score in assay [7] is -0.0874; in [8] it was 0.632; in [9], 1.08; in [10], 0.602; in [11], 2.5; in assay [12], 1.74. In addition, the PBM binding z-score was -0.421 in assay [13]; -0.752 in assay [14]; -0.5 in assay [15]; -0.372 in [16]; -0.877 in [17]; -0.292 in [18]. The PBM binding z-score in [19] was -0.817; in assay [20], 0.0352.

GCTTGTAGATCAAGGTAAAGAAAGACTAAGCTAA: the PBM binding z-score in assay [1] was -0.136; in assay [2] it was -0.278; in assay [3], -0.768; in assay [4] it was -0.413; in assay [5], -0.986; in assay [6], -0.222. In addition, the PBM binding z-score in [7] is 0.0186; in assay [8] it was 0.28; in assay [9], -0.318; in [10] it was -0.167; in assay [11] it was 0.905; in assay [12], 0.644. For the same sequence, the PBM binding z-score in assay [13] is -0.0923; in [14], 0.000518; in [15] it was -0.791; in [16], -0.53; in assay [17], -0.448; in assay [18] it was 0.178. Further, the PBM binding z-score in [19] was -0.716; in [20], -0.161.

The values are drawn from the supplement of paper PMC6555819.
